# The list is not random: actives were taken first. Their share in the collection is about 2.7%.
# CHT PAM – CHT positive allosteric modulators, primary screen, cell-based, membrane potential dye, choline EC20; High affinity choline transporter 1 (Homo sapiens), Q9GZV3; CHT-expressing cells; stronger effect = higher value; LV-AA mutant CHT in HEK293 cells; B-score at 10 µM; 310,000 compounds, 0.49% hits;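 active means initial fluorescence not abnormally high and integrated response B-score, plate-corrected, over 3 SD above library mean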
# Target sequence (Q9GZV3 whole entry, looked up): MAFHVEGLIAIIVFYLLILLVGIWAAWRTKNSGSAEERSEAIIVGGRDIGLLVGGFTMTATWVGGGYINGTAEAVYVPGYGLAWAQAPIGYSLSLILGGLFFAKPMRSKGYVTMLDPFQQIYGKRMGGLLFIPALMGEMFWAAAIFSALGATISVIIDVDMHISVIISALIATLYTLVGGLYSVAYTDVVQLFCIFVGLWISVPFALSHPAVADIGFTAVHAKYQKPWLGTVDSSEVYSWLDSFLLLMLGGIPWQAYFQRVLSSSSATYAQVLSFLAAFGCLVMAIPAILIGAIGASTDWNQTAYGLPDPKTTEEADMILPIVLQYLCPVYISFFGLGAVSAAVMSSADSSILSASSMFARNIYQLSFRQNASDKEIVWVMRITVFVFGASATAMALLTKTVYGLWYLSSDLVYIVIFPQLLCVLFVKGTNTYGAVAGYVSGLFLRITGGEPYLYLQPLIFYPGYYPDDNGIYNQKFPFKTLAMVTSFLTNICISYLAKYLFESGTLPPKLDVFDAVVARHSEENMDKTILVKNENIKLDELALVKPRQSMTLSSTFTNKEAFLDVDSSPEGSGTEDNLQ
# CHT inh – inhibitors of human choline transporter CHT; B-score at 10 µM; CHT-expressing cells, membrane potential dye, choline response; stronger effect = lower value; 310,000 compounds, 0.86% hits;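 active means B-score over 3 SD under the library average, and starting fluorescence ratio not unusually high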;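 further: choline stimulus applied at its EC90 after an EC20 pre-addition; B-score computed on integrated fluorescence ratio after choline addition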
# ANO1 block – TMEM16A chloride channel inhibitors, primary screen, cell-based, HTS. HEK293 TMEM16A/YFP iodide influx fluorescence, ionomycin. normalized B-score (activity score, 25-100; higher = stronger inhibition) at 10 µM. 310,000 compounds, 1.2% hits. AID 588511, 2011;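 active means ratio plate-corrected score three or more library SD toward inhibition, starting fluorescence score within five deviations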;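 further: score derived from kinetic fluorescence span divided by baseline fluorescence per well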
# IDE cell activ – human IDE activators in live cells, primary screen, fluorescence polarization, HEK cells, FAbeta-B substrate | FAbeta-B cleavage; 0% vehicle, 100% cell-free pure enzyme wells | activation, % at 5.96 µM | 340,000 compounds, 0.073% hits | AID 493087, 2011;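 active means activation above the mean of all tested compounds plus 3 SD, set per screening campaign, cut at about 17% in these data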
# IDE inh – human IDE inhibitors in live cells, primary screen, fluorescence polarization, HEK cells, FAbetaB substrate; Insulin-degrading enzyme (Homo sapiens), P14735; FAbetaB cleavage; inhibition, % at 5.59 µM; 320,000 compounds, 0.41% hits;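 active means percent inhibition above the average of all tested compounds plus 3 SD, set per screening campaign, cut at about 16% in these data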;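 further: IDE supplied by intact live HEK cells; FP after avidin binding of uncleaved biotin substrate so inhibition keeps polarization high; 0% = DMSO wells and 100% = 60 µM reference IDE inhibitor Ii1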
# ANO1 activ – TMEM16A chloride channel activators or potentiators, primary screen, cell-based, HTS | Anoctamin-1 (Mus musculus), Q8BHY3 | 340,000 compounds, 0.3% hits | AID 623877, 2012 | B-score at 10 µM | HEK293 TMEM16A/YFP-H148Q/I152L, iodide quench fluorescence; stronger effect = lower value;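 active means fluorescence-ratio B-score plate-corrected deviation score at least 3 library SD below zero, with starting fluorescence score within 5 deviations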;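 further: channel opened by trigger with iodide after compound preincubation; score built on the fluorescence ratio of max minus min over baseline; more negative score means more quench and so TMEM16A activation or potentiation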
# Active calls of the source: *; i = inactive; . = no result shown.
SMILES,CHT PAM,CHT inh,ANO1 block,IDE cell activ,IDE inh,ANO1 activ
Cc1ccc(-n2[nH]c(C)c(/C=N/Nc3ccc([N+](=O)[O-])cc3[N+](=O)[O-])c2=O)cc1,i,i,100*,4,-1,i
CN(C)C1=NC[C@H](Cc2ccccc2)N1CC1CCCC1,i,i,i,4,0,i
O=C(NCc1ccc(Cl)cc1)c1n[nH]c([N+](=O)[O-])c1Cl,i,-8.5*,i,-3,3,i
COc1ccc(SCC(=O)c2cc(C)c(OC(=S)N(C)C)c(C)c2)cc1,i,i,25*,-1,9,i
O=C(CCS(=O)(=O)c1ccc(Br)cc1)NC1CCCC1,i,i,i,1,1,i
COc1ccc(/C=C\C(=O)O[C@@H]2C(O)C(O[C@@H]3OC(C)[C@H](O[C@@H]4OCC(O[C@H]5O[C@H](CO)[C@@H](O)C(O)C5O)C(O)C4O)C(O)C3O)[C@H](OC(=O)[C@]34CCC(C)(C)C[C@@H]3C3=CCC5[C@@]6(C)CC(O)C(O[C@@H]7OC(CO)C(O)[C@H](O)[C@H]7O)[C@@](C)(C(=O)O)C6CC[C@@]5(C)[C@]3(CO)CC4)O[C@H]2C)cc1 (some centres not stated),.,.,.,17,-4,-32*
Cc1ccc(S(=O)(=O)/N=C2/NC(=O)/C(=C/c3ccc(Br)o3)S2)cc1,i,i,25*,-2,-2,i
Cc1noc(C)c1COc1ccc(C(=O)OCc2nnc(-c3ccc(Cl)cc3)o2)cc1,i,i,i,3,8,-5*
COc1ccc(C2NC(=O)c3sc(=S)n(-c4ccccc4)c3N2)cc1 (configuration not stated),i,i,i,0,3,i
Cc1cc(C)c2ccc(C)[n+]([O-])c2c1O,i,-20*,i,3,-1,i
N#Cc1ccc(-c2cn3c(n2)SCC3)cc1,i,i,i,1,.,i
O=C1CC(C(=O)NCc2ccccc2)N=C(N2CCCCC2)N1 (configuration not stated),i,i,i,2,-1,i
CCN(CC)c1ccc2c(-c3ccc(S(=O)(=O)O)cc3S(=O)(=O)[O-])c3ccc(=[N+](CC)CC)cc-3oc2c1,i,i,i,27*,-56,i
COc1cccc(NC(=O)CN(C)C(C)C(=O)NC(C)c2ccc(Cl)cc2Cl)c1 (configuration not stated),.,.,.,-2,.,i
COC(=O)c1c(C)oc2ccc(N(C(=O)c3ccncc3)S(=O)(=O)c3ccccc3)cc12,i,i,i,-5,4,i
CCCCn1c(NC(=O)c2ccc(Br)o2)c(S(=O)(=O)c2ccccc2)c2nc3ccccc3nc21,i,i,100*,-5,-3,i
CCN(CC)c1ccc(C(=C2C=CC(=[N+](CC)CC)C=C2)c2ccccc2)cc1,.,.,.,-10,.,-12*
COc1ccc(C(=O)OCC(=O)NCC2CCCCC2)cc1F,.,.,.,-1,.,i
O=C(Nc1cc(S(=O)(=O)N2CCOCC2)ccc1N1CCOCC1)c1ccccc1F,.,.,.,20*,3,i
COc1ccc(Br)cc1/C=N/N1C(=O)CSC1=S,i,i,i,-1,6,i
CCC(CC)CN1CCC(CN2C(=S)NC[C@@H]2[C@@H](C)CC)CC1,.,.,.,4,.,.
COc1ccc(C(=O)N2N=C(c3ccc(NS(C)(=O)=O)cc3)CC2c2cccs2)cc1 (configuration not stated),i,i,i,-1,8,i
Cc1c(C(=O)NCc2ccc3c(c2)OCO3)sc2nc(-c3ccc(F)cc3)cn12,i,i,i,-4,3,i
Nc1nc(-c2cccc(NS(=O)(=O)c3ccccc3)c2)cs1,i,i,i,-4,0,i
CC1Nc2ncnc(N3CCN(c4ccccc4)CC3)c2N(Cc2ccc(Br)cc2)C1=O (configuration not stated),i,i,i,1,5,i
SMILES,CHT PAM,CHT inh,ANO1 block,IDE cell activ,IDE inh,ANO1 activ
CN1C=CC(=O)[C@@H](OC(=O)Nc2ccc(Br)cc2)[C@H]1c1ccccc1Br,.,.,.,1,.,.
CC1CC(C)C[N+](=C2C=C(N3CCCC3)CC(C)(C)C2)C1 (configuration not stated),.,.,.,4,.,i
Cc1cc(Br)ccc1NC(=S)Nc1cccc([N+](=O)[O-])c1,i,i,100*,-2,-3,i
O=C(NCCCN1CCOCC1)c1cccc(NS(=O)(=O)c2ccc(Br)cc2)c1,.,.,.,4,-1,i
Cc1cccc(CCN2C(N(C)C)=NC[C@@H]2Cc2ccccc2)c1,.,.,.,4,-2,i
CCn1c(COc2cccc3ccccc23)nnc1SCC(=O)OC1CCCCC1,i,i,100*,7,-3,i
CCOC(=O)c1c(NC(=O)/C=C\C(=O)O)sc(C)c1-c1ccccc1,i,i,i,7,-4,i
CCOC(=O)c1c(C)n(C)c2ccc(O)c(CN3CCCCC3)c12,i,-13*,i,-5,-4,i
CC(=O)O[C@H]1[C@@H](O)[C@H](O)[C@H](Oc2c(O)c(C)c3c4c2[C@@H](C)CC[C@@H]4[C@@H](C)C[C@H]3C=C(C)C)O[C@H]1C,.,.,.,11,1,i
CCOC(=O)c1cn(CC)c2cc(N3CCN(C)CC3)c(F)cc2c1=O,i,i,i,1,-3,i
CCCCN1C(=O)/C(=C/C=C2\SCCN2C)SC1=S,.,.,.,-88,.,i
Cc1cccc(N2CCN(Cc3cc(=O)n4ccsc4n3)CC2)c1C,i,i,i,-3,8,-14*
CC(OC(=O)c1cc2sccc2n1C)C(=O)NCc1cccs1 (configuration not stated),i,i,i,3,0,i
COc1ccc(S(=O)(=O)N2CCC(C(=O)NCC3CCCCC3)CC2)cc1,i,i,i,-4,1,i
CCCCc1cc(=O)oc2cc(OCc3cc(OC)c(OC)c(OC)c3)c(Cl)cc12,i,i,i,10,0,-4.9*
CCn1c(CNC(=O)Cc2ccc(OC)cc2)nnc1SCC(=O)c1ccccc1,.,.,.,2,.,-35*
